Assay results taken from PubChem BioAssay AID1011 (National Center for Advancing Translational Sciences (NCATS), 2008).
Activity calls are given as the source filed them. The call rests on the fitted dose curve.

Test: Confirmation Concentration-Response Assay for Inhibitors of the Schistosoma mansoni Redox Cascade
Settings: S. mansoni TGR/Prx2 coupled, NADPH fluorescence kinetics
Text: NIH Molecular Libraries Screening Centers Network [MLSCN] NIH Chemical Genomics Center [NCGC] MLSCN Grant: MH076449-01 Assay Provider: Prof David Williams, Illinois State University This is a confirmation assay for PubChem BioAssay AID 448. Schistosoma mansoni, a causative agent of schistosomiasis, resides in the bloodstream of their host up to 30 years without being eliminated by the host immune attack. One proposed survival mechanism is the production of an antioxidant "firewall" that neutralizes the oxidative assault of the host's immune attack. Schistosoma mansoni peroxiredoxins (Prx) are important parasite antioxidant proteins that play a crucial role in redox balance mechanisms. […] First, the proteins are essential for the parasite survival. […] Third, the protein(s) is amenable for study at the molecular level and can be produced in bacteria in large quantities, in soluble and active form. Inhibition of Prx activity was screened in a coupled-enzyme format with reducing equivalents being transferred from NADPH to […] via thioredoxin/glutathione reductase (TGR)-catalyzed reaction, then from thioredoxin to hydrogen peroxide via Prx-catalyzed electron transfer. A decrease in the fluorescence intensity of NADPH was used to measure the enzyme activity. Purified S. mansoni TGR and Prx were provided by Professor David L. Williams, Illinois State University.
Buffer: 100 mM phosphate buffer, pH 7.4, 10 mM EDTA, 0.01% Tween-20. […] 100 uM NADPH/25 nM TGR/700 uM GSH/50 nM Prx2 mixture in columns 1, 2, 5-48. Titration of control potassium antimonyl tartrate (PAT, from 1 mM, then 1:5) pin-transferred to lower half of column 2. Column 1 and upper half of column 2 are neutral (100% activity). Assay Steps: Three uL of reagents were dispensed to 1536-well Greiner black plates. Compounds and controls (20 nL) were transferred via Kalypsys PinTool. The plates were incubated for 15 min at room temperature, and then a 1 uL aliquot of 400 uM NADPH/700 uM GSH was added, immediately followed by a 1uL aliquot of 2.5 mM H2O2 (to start the reaction). The plate was transferred to ViewLux (Perkin-Elmer) High-throughput CCD imager where kinetic measurements (every 30 sec, for a total of 8 min) of NADPH fluorescence were taken using 365 nm excitation/450 nm emission filter set. During dispense, enzyme-containing reagent bottles were kept submerged into 4 deg C water bath to minimize degradation.

| SMILES | Potency | outcome |
| --- | --- | --- |
| CC1=CC(=O)NP(=O)(Oc2ccc3ccccc3c2)N1 (stereo not drawn) | 120 nM (active) |  |
| O=C(c1cccs1)c1no[n+]([O-])c1C(=O)c1cccs1 | 1480 nM (active) |  |
| CC1=CC(=O)NP(=O)(Oc2ccc(Cl)cc2)N1 (stereo not drawn) | 420 nM (active) |  |
| CCOCN1C(=O)c2cccc3cccc1c23 |  | inactive |
| O=C1c2cccc3cccc(c23)N1Cc1ccccc1 |  | inactive |
| COc1ccc2cc(CN(C[C@H]3COCCO3)S(=O)(=O)c3ccccc3)c(=O)[nH]c2c1 |  | inactive |
| Cc1ccc(S(=O)(=O)N(CCCN2CCCC2=O)Cc2cc3c(C)ccc(C)c3[nH]c2=O)cc1 |  | inactive |
| COc1ccc2cc(CN(C[C@H]3COCCO3)S(=O)(=O)c3ccc(Cl)cc3)c(=O)[nH]c2c1 |  | inactive |
| COC(=O)C(C(=O)OC)c1cc(Br)c2noc3c2c1C(=O)c1ccccc1-3 | 120 nM (active) |  |
| COc1ccc(S(=O)(=O)N(Cc2cc3ccc(OC)cc3[nH]c2=O)C[C@H]2COCCO2)cc1 | 66300 nM (active) |  |
| Cc1conc1C(=O)c1no[n+]([O-])c1C(=O)c1nocc1C |  | inactive |
| O=C(c1ccco1)c1no[n+]([O-])c1C(=O)c1ccco1 | 1520 nM (active) |  |
| Cc1cc(C)c2cc(CN(CC3COCCO3)S(=O)(=O)c3ccc(Cl)cc3)c(=O)[nH]c2c1 (stereo not drawn) |  | inactive |
| CC1=CC(=O)NP(=O)(Oc2ccccc2)N1 (stereo not drawn) | 2030 nM (active) |  |
| COc1ccc(C(=O)c2no[n+]([O-])c2C(=O)c2ccc(OC)cc2)cc1 | 4670 nM (active) |  |
| Cc1cc2cc(CN(CCCN3CCCC3=O)S(=O)(=O)c3ccc(F)cc3)c(=O)[nH]c2cc1C |  | inactive |
| CCOc1ccc(OP2(=O)NC(=O)C=C(C)N2)cc1 (stereo not drawn) | 180 nM (active) |  |
| CCOC(=O)C(C(=O)OCC)c1cc(Br)c2noc3c2c1C(=O)c1ccccc1-3 |  | inactive |
| COc1ccc(S(=O)(=O)N(CCCN2CCCC2=O)Cc2cc3c(C)ccc(C)c3[nH]c2=O)cc1 | 50100 nM (active) |  |
| CCN1C(=O)c2cccc3cccc1c23 |  | inactive |
| CN1C(=O)c2cccc3cccc1c23 |  | inactive |
| O=P(Nc1ccccc1F)(c1ccccc1)c1nc2ccccc2s1 (stereo not drawn) | 23900 nM (active) |  |
| CCCCOc1cc(Br)c2noc3c2c1C(=O)c1ccccc1-3 | 800 nM (active) |  |
